Source: PubChem BioAssay (NCATS)
Inconclusive results are not listed. Activity calls are given as the source filed them. Calls come from the whole dose curve; as a rule, active = well fitted curve in the direction sought with a large enough effect; inconclusive = small, poorly fitted or top-dose-only effect, or another doubt; inactive = no such curve, though single readings can be large; an effect the other way counts as inactive or inconclusive.

What was measured:
[1] = qHTS of pediatric cancer cell lines to identify multiple opportunities for drug repurposing: Primary screen for OHS-50 cells (AID 1347103); note: nearly all actives have a fitted effect of over 40% in size; note: potency is the fitted concentration of half-maximal effect
Procedure, shortened: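 Cells (500-1,000/well) rested 5 h, then received compounds for 48 h; metabolically active cells were measured by CellTiter-Glo luminescence. Final concentrations spanned up to 46 µM (MIPE, 11-point) or 0.59 nM-46 µM (NPC, 8-point) in primary screens, 11-point in follow-ups.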

[2] = qHTS of pediatric cancer cell lines to identify multiple opportunities for drug repurposing: Primary screen for RD cells (AID 1347104); note: nearly all actives have a fitted effect of over 55% in size; note: potency is the fitted concentration of half-maximal effect
Procedure, shortened: (§1)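 Primary screen of approved and investigational compounds on cells in growth media at 37 degrees C, 5% CO2. MIPE set at 11-point and NPC set at 8-point dilutions; viability scored by ATP-based luminescence at 48 hours.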

[3] = qHTS of pediatric cancer cell lines to identify multiple opportunities for drug repurposing: Primary screen for control Hh wild type fibroblast cells (AID 1347106);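 note: series mostly up to about 46 µM; a drop in luminescence marks cytotoxicity and a rise apparent proliferation; nearly all actives have a fitted effect of over 55% in size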
Procedure, shortened: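 Cells (500-1,000/well) in growth media were settled 5 h at 37 degrees C, then given compounds for 48 h. Viability was read as CellTiter-Glo luminescence. Primary runs used MIPE at 11 points (0.78 nM-46 µM) and NPC at 8 points (0.59 nM-46 µM); follow-ups used 11 points.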

[4] = qHTS of pediatric cancer cell lines to identify multiple opportunities for drug repurposing: Primary screen for MG 63 (6-TG R) cells (AID 1347105); note: nearly all actives have a fitted effect of over 50% in size; note: potency is the fitted concentration of half-maximal effect
Procedure, shortened: as §1

[5] = qHTS of pediatric cancer cell lines to identify multiple opportunities for drug repurposing: Primary screen for Rh30 cells (AID 1347107); note: nearly all actives have a fitted effect of over 75% in size; note: potency is the fitted concentration of half-maximal effect
Procedure, shortened: (§2)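 Viability after 48 h compound treatment at 37C, 500-1,000 cells/well, read as ATP luminescence with CellTiter-Glo. Primary screens used 11-point (MIPE, 0.78 nM-46 µM) or 8-point (NPC, 0.59 nM-46 µM) final concentrations; follow-up screens used 11-point dilutions.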

[6] = qHTS of pediatric cancer cell lines to identify multiple opportunities for drug repurposing: Primary screen for Rh41 cells (AID 1347108); note: nearly all actives have a fitted effect of over 70% in size; note: potency is the fitted concentration of half-maximal effect
Procedure, shortened: as §1

[7] = qHTS of pediatric cancer cell lines to identify multiple opportunities for drug repurposing: Confirmatory screen for NB1643 cells (AID 1347109); note: nearly all actives have a fitted effect of over 45% in size; note: potency is the fitted concentration of half-maximal effect
Procedure, shortened: as §2

[8] = qHTS of pediatric cancer cell lines to identify multiple opportunities for drug repurposing: Confirmatory screen for A673 cells (AID 1347110); note: potency is the fitted concentration of half-maximal effect; nearly all actives have a fitted effect of over 65% in size
Procedure, shortened: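 A673 cells seeded at 500-1,000 cells/well, rested 5 h, then dosed; primary MIPE 11-point (0.78 nM to 46 µM), NPC (0.59 nM to 46 µM); confirmatory 11-point. CellTiter-Glo luminescence after 48 h.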

[9] = qHTS of pediatric cancer cell lines to identify multiple opportunities for drug repurposing: Confirmatory screen for SK-N-MC cells (AID 1347111); conditions: SK-N-MC cell viability;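 note: potency is the fitted concentration of half-maximal effect; cells exposed to compound for 48 h before the readout; nearly all actives have a fitted effect of over 70% in size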
Procedure, shortened: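 SK-N-MC cells at 500-1,000 cells/well in growth media were pre-incubated 5 h, then exposed to compounds at 11-point dilutions for 48 h at 37 degrees C, 5% CO2. Viability was read as CellTiter-Glo luminescence.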

[10] = qHTS of pediatric cancer cell lines to identify multiple opportunities for drug repurposing: Confirmatory screen for BT-12 cells (AID 1347112); note: nearly all actives have a fitted effect of over 55% in size; note: potency is the fitted concentration of half-maximal effect
Procedure, shortened: as §2

[11] = qHTS of pediatric cancer cell lines to identify multiple opportunities for drug repurposing: Confirmatory screen for LAN-5 cells (AID 1347113); note: nearly all actives have a fitted effect of over 65% in size; note: potency is the fitted concentration of half-maximal effect
Procedure, shortened: as §2

[12] = qHTS of pediatric cancer cell lines to identify multiple opportunities for drug repurposing: Confirmatory screen for DAOY cells (AID 1347114); note: nearly all actives have a fitted effect of over 65% in size; note: potency is the fitted concentration of half-maximal effect
Procedure, shortened: (§3)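 Viability measured as metabolically active cells via CellTiter-Glo luminescence following 48 hours of compound exposure, 11-point dilutions in confirmatory testing. 500-1,000 cells/well plated 5 hours before dosing; controls were DMSO and 2.3 µM bortezomib.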

[13] = qHTS of pediatric cancer cell lines to identify multiple opportunities for drug repurposing: Confirmatory screen for NB-EBc1 cells (AID 1347115); note: nearly all actives have a fitted effect of over 45% in size; note: potency is the fitted concentration of half-maximal effect
Procedure, shortened: as §2

[14] = qHTS of pediatric cancer cell lines to identify multiple opportunities for drug repurposing: Confirmatory screen for SJ-GBM2 cells (AID 1347116); note: nearly all actives have a fitted effect of over 60% in size; note: potency is the fitted concentration of half-maximal effect
Procedure, shortened: as §3

[15] = qHTS of pediatric cancer cell lines to identify multiple opportunities for drug repurposing: Confirmatory screen for BT-37 cells (AID 1347117); note: nearly all actives have a fitted effect of over 55% in size; note: potency is the fitted concentration of half-maximal effect
Procedure, shortened: as §2

[16] = qHTS of pediatric cancer cell lines to identify multiple opportunities for drug repurposing: Confirmatory screen for TC32 cells (AID 1347118); conditions: TC32 Ewing sarcoma cells viability qHTS; note: potency is the fitted concentration of half-maximal effect; nearly all actives have a fitted effect of over 65% in size
Procedure, shortened: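 Measured quantity: luminescence from CellTiter-Glo, reflecting metabolically active TC32 cells following 48 h of compound. Curves came straight from multi-point titrations, with 8 or 11 points in primary and 11 in confirmatory screening.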

[17] = qHTS of pediatric cancer cell lines to identify multiple opportunities for drug repurposing: Confirmatory screen for MG 63 (6-TG R) cells (AID 1347119)
Procedure, shortened: as §2

[18] = qHTS of pediatric cancer cell lines to identify multiple opportunities for drug repurposing: Confirmatory screen for control Hh wild type fibroblast cells (AID 1347121); note: nearly all actives have a fitted effect of over 70% in size; note: potency is the fitted concentration of half-maximal effect
Procedure, shortened: as §2

[19] = qHTS of pediatric cancer cell lines to identify multiple opportunities for drug repurposing: Confirmatory screen for U-2 OS cells (AID 1347122)
Procedure, shortened: as §2

[20] = qHTS of pediatric cancer cell lines to identify multiple opportunities for drug repurposing: Confirmatory screen for Rh41 cells (AID 1347123);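 note: 48 h compound exposure; nearly all actives have a fitted effect of over 60% in size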; note: potency is the fitted concentration of half-maximal effect
Procedure, shortened: as §2

Measured: Potency

CC(C)(C)c1ccc(C(=O)CCCN2CCC(OC(c3ccccc3)c3ccccc3)CC2)cc1
inactive: [3]
active: [1] 15.5 µM | [2] 21.1 µM

CN(C)CCCN1c2ccccc2Sc2ccccc21
inactive: [4] | [3] | [5] | [6]
active: [1] 17.4 µM

CCc1cccc(N(C)C(N)=Nc2cccc3ccccc23)c1
active: [1] 15.5 µM
inactive: [3] | [5]

Cc1ccc(Cl)c(Nc2ccccc2C(=O)O)c1Cl
inactive: [1] | [2] | [3] | [5] | [6]

NC/C=C/C(=O)O
inactive: [1] | [2] | [4] | [3] | [5] | [6]

COC(=O)C1=C(C)NC(C)=C(C(=O)OCCN(C)Cc2ccccc2)C1c1cccc([N+](=O)[O-])c1 (stereo unspecified)
inactive: [3] | [5]
active: [1] 17.4 µM

CCCCNC(=O)NS(=O)(=O)c1ccc(C)cc1
inactive: [1] | [2] | [4] | [3] | [5] | [6]

CCC(=O)c1ccc2c(c1)N(CCCN(C)C)c1ccccc1S2
active: [1] 30.9 µM
inactive: [4] | [3] | [5] | [6]

NC(=O)N1c2ccccc2C=Cc2ccccc21
inactive: [1] | [2] | [4] | [3] | [5] | [6]

CCN1CCc2nc(N)oc2CC1
inactive: [1] | [2] | [4] | [3] | [5] | [6]

C[n+]1cc2c3c(ccc2c2ccc4cc5c(cc4c21)OCO5)OCO3
active: [1] 2.13 µM | [2] 1.84 µM | [4] 2.31 µM | [5] 2.59 µM | [6] 2.59 µM | [7] 1.02 µM | [8] 1.15 µM | [9] 1.29 µM | [10] 3.23 µM | [11] 0.811 µM | [12] 2.29 µM | [13] 3.23 µM | [14] 3.62 µM | [15] 1.44 µM | [16] 1.15 µM | [17] 1.62 µM | [18] 4.56 µM | [19] 1.44 µM | [20] 2.29 µM

C[C@]12CCC(=O)C=C1CC[C@@H]1[C@@H]2C(=O)C[C@@]2(C)[C@H]1CC[C@]2(O)C(=O)CO
inactive: [1] | [2] | [4] | [3] | [5] | [6]

Fc1ccc(C(c2ccc(F)cc2)N2CCN(C/C=C/c3ccccc3)CC2)cc1
inactive: [4] | [3] | [5] | [6]
active: [1] 17.4 µM

C[C@]12C=CC(=O)C=C1CC[C@H]1[C@@H]3C[C@@H](O)[C@](O)(C(=O)CO)[C@@]3(C)C[C@H](O)[C@@]12F
active: [7] 6.57 µM | [8] 1.04 µM | [9] 7.37 µM | [11] 9.27 µM | [15] 9.27 µM | [16] 6.57 µM
inactive: [1] | [2] | [4] | [3] | [5] | [6] | [12] | [13]

COC(=O)C1=C(C)NC(C)=C(C(=O)OC(C)(C)CN(C)CCC(c2ccccc2)c2ccccc2)C1c1cccc([N+](=O)[O-])c1 (stereo unspecified)
active: [1] 12.3 µM
inactive: [4] | [3]

CC(C)COCC(CN(Cc1ccccc1)c1ccccc1)N1CCCC1 (stereo unspecified)
active: [1] 19.5 µM | [2] 26.6 µM
inactive: [3]

COc1cc2c(cc1OC)-c1cc(=Nc3c(C)cc(C)cc3C)n(C)c(=O)n1CC2
inactive: [3] | [5]
active: [1] 21.9 µM | [2] 23.7 µM

CC(=O)[C@]1(O)Cc2c(O)c3c(c(O)c2[C@@H](O[C@H]2C[C@H](N)[C@H](O)[C@H](C)O2)C1)C(=O)c1ccccc1C3=O
inactive: [5]
active: [1] 1.1 µM | [2] 1.06 µM | [4] 2.11 µM | [6] 0.841 µM

c1cc(CN2CCCCC2)cc(OCCCNc2nc3ccccc3s2)c1
inactive: [4] | [3] | [5]
active: [1] 27.6 µM

CC(C(=O)O)c1ccc(CC2CCCC2=O)cc1 (stereo unspecified)
inactive: [1] | [2] | [4] | [3] | [5] | [6]

COc1ccc2c(c1OC)C(=O)O[C@@H]2[C@H]1c2c(cc3c(c2OC)OCO3)CCN1C
inactive: [1] | [2] | [4] | [3] | [5] | [6]

CCNC(=O)N1CCN(CCCC(c2ccc(F)cc2)c2ccc(F)cc2)CC1
inactive: [2] | [4] | [3] | [5]

CN1CCN(C2=Nc3ccccc3Oc3ccc(Cl)cc32)CC1
inactive: [2] | [4] | [3] | [5] | [6]

CN(C)CCN(Cc1cccs1)c1ccccn1
inactive: [2] | [4] | [3] | [5] | [6]

Nc1nc(N)c2nc(-c3ccccc3)c(N)nc2n1
inactive: [4] | [3] | [6] | [11] | [18] | [20]
active: [2] 23.7 µM | [9] 3.69 µM | [14] 9.27 µM | [16] 3.69 µM

O=C(CCCN1CCC(O)(c2cccc(C(F)(F)F)c2)CC1)c1ccc(F)cc1
inactive: [4] | [3] | [5] | [6]

C[C@]12CC[C@@H]3c4ccc(O)cc4C[C@@H](CCCCCCCCCS(=O)CCCC(F)(F)C(F)(F)F)[C@H]3[C@@H]1CC[C@@H]2O (stereo partly specified)
active: [8] 11.7 µM | [9] 2.61 µM | [16] 8.27 µM | [20] 8.27 µM
inactive: [2] | [4] | [3] | [5] | [6] | [7] | [10] | [11] | [12] | [13] | [14] | [15]

CCCCCCCC/C=C\CCCCCCCC(=O)NCc1ccc(O)c(OC)c1
inactive: [2] | [4] | [3] | [5]
